PubChem BioAssay (NCATS)
Where “and” joins values, the source holds several entries; their conditions need not be identical. Identical values can stand only once. Inconclusive results are not listed. Values without a mark were called inactive. Calls of active or inactive are those of the source. The call rests on the fitted dose curve.

These compounds were tested against Cytochrome P450 1A2 (Homo sapiens) (UniProt P05177) (assay: p450-cyp1a2 (AID 410;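 on activity change, negative = inhibition: -100% = full effect of reference inhibitor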)). Details: recombinant CYP1A2, luciferin-ME demethylation, luminescence; series mostly up to 57 µM; activity change, negative = inhibition: at the top concentration.
Protocol: The P450 gene superfamily is involved in metabolism and the clearance of xenobiotics. This assay used human CYP1A2 to measure the demethylation of luciferin 6' methyl ether (Luciferin-ME; Promega-Glo) to luciferin. The luciferin is then measured by luminescence after the addition of a luciferase detection regeant. Luciferin-ME concentration in the assay was equal to its Km for CYP1A2.
NCGC Assay Protocol Summary:
Two uL of enzyme and substrate mix (final concentrations: 20nM CYP1A2, 100uM Luciferin-ME, 100mM KPO4) were dispensed into a white, solid bottom 1536-well microtiter plate. 23nL of compound was transferred by a pin tool. The plate was incubated at room temperature for 10 min. Two uL of an NADPH regeneration solution (Promega supplied reagent) was dispensed and the reaction was allowed to continue for 60 min at room temperature. Then the reaction was stopped by reconstituted detection reagent. After another 20 min of incubation the plate was read on the ViewLux (Perkin Elmer) at 60 sec exposure and 2x2 binning. This protocol was carried out with Promega-Glo reagents and further information can be found at http://www.promega.com/tbs/tb325/tb325.pdf. Data were normalized to the to AC100 inhibition (57 uM furafylline).
Potency means the concentration at half of the fitted maximal effect.

Chain of Cytochrome P450 1A2 (Homo sapiens) (P05177 whole entry, looked up): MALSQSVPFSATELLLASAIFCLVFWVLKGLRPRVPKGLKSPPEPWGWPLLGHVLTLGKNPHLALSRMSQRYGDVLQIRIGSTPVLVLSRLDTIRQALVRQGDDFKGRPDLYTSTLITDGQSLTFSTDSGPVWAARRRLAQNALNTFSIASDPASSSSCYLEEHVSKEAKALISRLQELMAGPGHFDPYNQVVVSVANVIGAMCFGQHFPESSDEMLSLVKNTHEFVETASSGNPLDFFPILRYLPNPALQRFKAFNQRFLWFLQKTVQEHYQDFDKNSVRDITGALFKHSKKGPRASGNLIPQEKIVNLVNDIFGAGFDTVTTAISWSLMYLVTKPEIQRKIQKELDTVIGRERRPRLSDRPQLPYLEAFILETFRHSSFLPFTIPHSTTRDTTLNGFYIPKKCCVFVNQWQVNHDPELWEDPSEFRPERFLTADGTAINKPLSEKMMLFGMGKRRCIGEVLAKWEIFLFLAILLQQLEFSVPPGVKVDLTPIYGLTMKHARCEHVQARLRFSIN

**Q.** How did the Potency turn out when N#CC(C#N)=Cc1ccc(O)c(O)c1 was run?
**A.** 15.8 µM (active) and 5.01 µM (active)

**Q.** How did the Potency turn out when Clc1cccc(N2CCNCC2)c1 was run?
**A.** 15.8 µM (active)

**Q.** How did the Potency turn out when N[C@@H]1C[C@H]1c1ccccc1 was run?
**A.** 15.8 µM (active)

**Q.** NN=C(N)N was tested. Which Potency did it give?
**A.** inactive

**Q.** How did the “activity change, negative = inhibition” value turn out when CCCN1CCC[C@@H]2Cc3nc(N)ncc3C[C@H]21 was run?
**A.** 5.6%

**Q.** COC1(CS(=O)c2ccccc2)CCN(CCc2c[nH]c3ccc(F)cc23)CC1 (stereo not drawn) was tested. Which “activity change, negative = inhibition” value did it give?
**A.** -12.4%

**Q.** With COc1ccccc1N1CCNCC1 as the compound, how does the “activity change, negative = inhibition” value read?
**A.** -0.2%

**Q.** O=c1[nH]c2ccccc2n1C1CCN(CCCC(c2ccc(F)cc2)c2ccc(F)cc2)CC1 was tested. Which Potency did it give?
**A.** 20 µM (active) and 31.6 µM (active)

**Q.** Which Potency does the source give for CCCN1CCC[C@@H]2Cc3[nH]ncc3C[C@H]21 here?
**A.** inactive

**Q.** For Oc1cccc2cccnc12, which activity change, negative = inhibition is on record?
**A.** -20% [at 11.4 µM]

**Q.** Cc1ccc(S(=O)(=O)N[C@@H](CCCCN)C(=O)CCl)cc1 was tested. Which “activity change, negative = inhibition” value did it give?
**A.** 3.1%

**Q.** c1ccc(C2CC2)c(OCC2=NCCN2)c1 was tested. Which Potency did it give?
**A.** 15.8 µM (active) and 25.1 µM (active)

**Q.** With NP(N)(=O)NC(=O)c1ccc(F)cc1 as the compound, how does the “activity change, negative = inhibition” value read?
**A.** -12%

**Q.** C#CCN(C)[C@H](C)Cc1ccccc1 was tested. Which Potency did it give?
**A.** 12.6 µM (active)

**Q.** How did the Potency turn out when NCC1(CC(=O)O)CCCCC1 was run?
**A.** inactive

**Q.** O=[N+]([O-])c1cc([As](=O)(O)O)ccc1O was tested. Which “activity change, negative = inhibition” value did it give?
**A.** -2.4% [at 25.6 µM]

**Q.** Which Potency does the source give for Cc1cccc(C)c1NC1=NCCCS1 here?
**A.** inactive

**Q.** For Nc1ccncc1, which Potency is on record?
**A.** inactive
